From ChEMBL document CHEMBL4513216, “Probing the Open Global Health Chemical Diversity Library for Multistage-Active Starting Points for Next-Generation Antimalarials” (ACS Infect Dis, 2020)
The campaign covered roughly 65,000 compounds. About 2,100 (3.2%) showed an effect of 50% or more. The median lay at about -52%. The list comes from a sample in which strong results are over-represented; it also holds similar structures and randomly drawn compounds.

Each molecule was assayed on Plasmodium falciparum (assay: Screen against P. falciparum Asexual Blood Stage (ABS), at 5uM). Settings: tested at 5 uM.
Format: functional, Dd2

| SMILES | INHIBITION [%] |
| --- | --- |
| CC(C)CNC(=O)CC1(Cn2cnnn2)CCCCC1 | -92.1 |
| Cn1nc(C2CCCN(Cc3ccc(F)cc3F)C2)c2nccnc21 (stereo unspecified) | -79 |
| CCOc1ncccc1CNc1nnc(C)c(C)c1C#N | 60 |
| COc1cccc(C(=O)N2CCc3nc(C4CCCN4)ncc3C2)c1 (stereo unspecified) | 4.58 |
| CC(=O)N(Cc1ncc(C(C)C)o1)C1CCN(Cc2nccn2C)C1 (stereo unspecified) | -176 |
| CCn1cc(CNCC(c2ccc(Cl)cc2)n2cccn2)cn1 (stereo unspecified) | 60.8 |
| CCCc1nccn1-c1cccc(CN2CCCC2)c1 | 53.1 |
| CN1CCCCC1c1ncc2c(n1)CCN(Cc1ccccc1Cl)C2 (stereo unspecified) | 41.5 |
| O=C(NC1CCNC1)C1(N2CCCCC2)Cc2ccccc2C1 (stereo unspecified) | 33.8 |
| Cc1ccc(NC(=O)Cn2ncc(SCC(N)=O)c(Cl)c2=O)c(F)c1 | -57.4 |
| Cc1nn(C)c(C)c1C1CCCN1Cc1cccc(OCC(N)=O)c1 (stereo unspecified) | -22.6 |
| c1cc(CN2C[C@H](OCC3CCOCC3)[C@H]3COC[C@H]32)co1 | -93 |
| CCN1CCN2CCCN(S(=O)(=O)c3cccc(F)c3)C2C1=O (stereo unspecified) | 24.6 |
| O=C(NC1CC(F)(F)C1)[C@]12COC[C@H]1CN(Cc1ccccc1)C2 | -96 |
| Cc1cccc(CN2CCc3nnc(CN(C)C)n3CC2)n1 | -108 |
| COc1nccnc1-c1cc(NC2CCCC2)nc2[nH]ccc12 | 18.8 |
| Cc1cc(=O)n2nc(Oc3cccc(I)c3)sc2n1 | 56.4 |
| CN(Cc1ccncn1)C(=O)C1(Oc2ccc(Cl)cc2)CCNCC1 | -74.1 |
| Cc1ccc(S(=O)(=O)NCC2(O)CCOc3ccccc32)s1 (stereo unspecified) | -36.2 |
| CC(C)(C)OC(=O)N1CCCN(Cc2ccon2)c2ccccc21 | 84.5 |
| Cc1nc2ccccc2nc1CN1CCCC(Cn2cncn2)C1 (stereo unspecified) | -96.3 |
| COCCN1CCN(Cc2csc(-c3cnn(C)c3)n2)CC1 | -30.6 |

| SMILES | INHIBITION [%] |
| --- | --- |
| CCNC(=O)COc1cc(CC)c2c(C)nn(-c3ccc(C)cc3)c2n1 | -21.1 |
| CC(=O)N1CCCC1c1cncc(Oc2ccc(F)cc2)n1 (stereo unspecified) | -118 |
| CN(C)CCN1C[C@@H]2CN(c3ccccc3)C[C@@H]2C1=O | -41.2 |
| CCC(=O)Nc1ccc2c(c1)C1(CCOCC1)CN2CCOC | -59.9 |
| Cc1cc(Nc2cnccn2)cc(C2CCCNC2)n1 (stereo unspecified) | -27.1 |
| CNC(=O)Cc1ccccc1NC(=O)N[C@H]1c2ccccc2C[C@H]1O | -69.7 |
| Cc1ccc(C(=O)N2C[C@H]3CCC[C@@]3(COCC3CCOCC3)C2)o1 | -35.2 |
| Cc1noc(C)c1CN1Cc2cnn(C)c2C(COCC2CC2)C1 (stereo unspecified) | -81.3 |
| CN1CCOC(CNC(=O)C2(c3cccc(C(F)(F)F)c3)CCCC2)C1 (stereo unspecified) | 55.9 |
| Cc1ccsc1CN1CCc2c(nc(N3CCCCC3C)[nH]c2=O)C1 (stereo unspecified) | -14.7 |
| COCCN(C)C(=O)c1nc2c(s1)CCCN2c1ccc(C)nn1 | -53.3 |
| CCN1CCc2cc(-c3cncn3CCNC3CCS(=O)(=O)C3)ccc21 (stereo unspecified) | 3.68 |
| COc1ccsc1C(=O)NC1CCN(c2cccc(F)c2)CC1 | 27.7 |
| Cc1ccc(N2CC3(COCCN(Cc4ccccn4)C3)OCC2=O)s1 (stereo unspecified) | -89.9 |
| COc1ccc(C)cc1NC(=O)Nc1cnc(N2CCCC2)nc1 | -26.2 |
| Cc1cc2cc(CNC3CCN(CC(=O)N(C)C)CC3)oc2cc1C | -159 |
| O=C(c1cccc(Cl)c1)N1CCCn2c(CN3CCCCC3)nnc2C1 | 10.2 |
| O=C(NCC1CCOC1)Nc1ccc(Oc2ccc(F)cc2)nc1 (stereo unspecified) | 29.4 |
| CCn1cc(CN2CCN(Cc3cccc(OC)c3)C(=O)C2)cc1C#N | 47.9 |
| CN1CCN(c2ccc(Cl)cc2NC(=O)c2ccco2)CC1 | 42 |
| COc1cc(C)sc1C(=O)NCCC(=O)N(C)Cc1ccccc1 | 59.3 |
| Cc1ccc(N2CCC3(CCCN(C(=O)c4cccnc4)C3)C2)nn1 (stereo unspecified) | -0.21 |

| SMILES | INHIBITION [%] |
| --- | --- |
| CC1(C)CC(N(Cc2ccccc2)Cc2c[nH]cn2)CC(C)(C)N1 | 20.7 |
| Cc1nc2ccccc2nc1CN1CCCC1c1c(C)nn(C)c1C (stereo unspecified) | 58.1 |
| Cc1ccc(CN2CCn3cc(CN4CCN(C)CC4)nc3C2)cc1 | -112 |
| CCc1nc(CN2CCCN(c3nn4cc(C)nc4s3)CC2)no1 | -69 |
| O=C(CNCC1(O)CCCN(Cc2cccc(F)c2F)C1=O)NC1CC1 (stereo unspecified) | -93.9 |
| O=C(c1ccc(Cl)cc1)N1CCC(N2CCNC2=O)CC1 | -169 |
| Cc1ccc(CN2CCN(c3nc4c(s3)c(C)nn4C)C(C)C2=O)cc1 (stereo unspecified) | 69.8 |
| c1cc(CC2CCCNC2)nc(NCCc2cnccn2)c1 (stereo unspecified) | -96.3 |
| O=C(O)Cn1nc(C2CC2)c2c(-c3ccc(F)cc3)ccnc21 | -143 |
| COC(=O)c1ccc(NC(C)c2ccc3c(c2)NC(=O)CO3)nn1 (stereo unspecified) | -143 |
| CN1Cc2nc[nH]c2C[C@H]1C(=O)NC1CCCCC1 | 53 |
| CN1[C@@H]2CC[C@H]1CN(C(=O)c1nnc3n1CCCCC3)CC2 | -58.6 |
| Cc1cnn(CC2CCN(CC(O)COc3ccc(F)cc3)CC2)c1 (stereo unspecified) | -39.2 |
| Cn1ccnc1CN1CCN(Cc2ccncc2)[C@@H]2CS(=O)(=O)C[C@@H]21 | -33.9 |
| CC(=O)N(c1ccc(C)cc1)c1nc(CN2CCCCC2C)cs1 (stereo unspecified) | 61.8 |
| COc1cc(Cl)cc(CN2CCCC(N3CCCC3)C2)c1OC (stereo unspecified) | 64.1 |
| CCn1cc(CN2CCC(c3[nH]ncc3S(C)(=O)=O)C2)cn1 (stereo unspecified) | -44 |
| CN(C)C(CNS(=O)(=O)c1ccc(F)cc1F)c1cccn1C (stereo unspecified) | 31.8 |
| CCN1CCC(CNC(=O)C2(c3cccc(C)c3)CC2)C1 (stereo unspecified) | 0.0435 |
| COc1ccc(C[C@H]2CN(c3nnc(C)s3)CC[C@H]2OC)cc1 | -2.98 |
| CC(C)NC(=O)C1CN(C(=O)NCc2ccccc2)CC12CCOCC2 (stereo unspecified) | -153 |
| O=S(=O)(C1CC1)N1CC[C@]2(C[C@@H](Oc3ncccc3F)CO2)C1 | -24.1 |

| SMILES | INHIBITION [%] |
| --- | --- |
| c1ccc(CN2CCc3c(COCc4ccncc4)cncc3C2)nc1 | -14.6 |
| Cc1nccn1CCCn1cncc1-c1ccc2c(c1)CCCN2C | -15.5 |
| Cn1cc(CN2CC[C@@H]3[C@@H]2CCN3Cc2ccc3c(c2)OCO3)cn1 | -88.4 |
| CC(=O)N1CCC(c2n[nH]cc2-c2ccnc(N)c2)C1 (stereo unspecified) | -13.8 |
| O=C(CCN1CCCO1)NC1CCCN(CC2CCCCC2)C1 (stereo unspecified) | -105 |
| Cc1ccc(-c2nn(-c3cccc(F)c3)cc2CN(C)CCO)o1 | 50.5 |
| Cn1nc(C(=O)NCc2ccc(Cl)cc2)c2c1CCS(=O)(=O)C2 | -79 |
| COc1cc(CNC(C)c2cccc(Cl)c2)cc(OC)c1OC (stereo unspecified) | 63.5 |
| COCc1ccccc1CNCc1c(C)nn(C)c1N(C)C | -36.8 |
| O=C(c1ccccn1)N1CCC2(CC1)COC(COCC1CCCC1)C2 (stereo unspecified) | -14.7 |
| O=C(CCN1CCCC1c1cccs1)N1CCc2sccc2C1 (stereo unspecified) | 50.8 |
| CC(C)Oc1ncnc2c1CCN(Cc1ccco1)CC2 | 61.2 |
| CN(C)c1nc(NCCc2ccccn2)ncc1F | -447 |
| c1ccc2sc(N3CCC4(CCCN4Cc4ncc[nH]4)CC3)nc2c1 | 20.4 |
| O=C(NC1CCCN(c2ccccc2Cl)C1)c1c[nH]nn1 (stereo unspecified) | -144 |
| Cc1cnc(N2CCc3c(c(COc4cncnc4)nn3C)C2)nc1 | -95 |
| C=Cc1ccc(CN2C(=O)C3(CCNCC3)Nc3ccccc32)cc1 | 87.7 |
| COC(=O)CCN1CCCC1c1cccc2c1OCCO2 (stereo unspecified) | -42.1 |
| CC(C)n1cc(C(=O)NCCN(C)C)c2n[nH]c(=O)c-2c1 | -36.6 |
| CCNC(=O)[C@@H]1C[C@H](N)CN1c1cc(C(F)(F)F)nc(N(C)C)n1 | 20.4 |
| COCC1CN(S(=O)(=O)C2CC2)Cc2ncn(CC3CC3)c21 (stereo unspecified) | -17.1 |
| CC(C)(C)CN(CCC#N)C(=O)c1cccc(CC#N)c1 | -98 |

| SMILES | INHIBITION [%] |
| --- | --- |
| CCN1C(=O)CC(c2ccccc2)C12CCN(CC1CCOCC1)CC2 (stereo unspecified) | 50.3 |
| CC(Cn1cccn1)NC(=O)NCc1ccc(OC2CCCC2)nc1 (stereo unspecified) | -90.4 |
| CN(Cc1ccco1)C[C@H]1OC[C@@H]2CCN(Cc3ccncc3)C[C@@H]21 | 2.4 |
| CN(C)C[C@H]1OC[C@@H]2CCN(S(=O)(=O)c3ccccc3)C[C@@H]21 | -3.11 |
| O=C(C1CCOCC1)N1C[C@H]2CCC[C@@]2(COCc2ccccn2)C1 | -15.1 |
| COc1c(CNC2CCc3c(F)cccc32)c(C)nn1C (stereo unspecified) | -21.6 |
| N#CCCN(C(=O)CN1CCCC1c1ccsc1)c1ccccc1F (stereo unspecified) | 69.7 |
| CNC(=O)N1C[C@@H]2C[C@H](C(=O)Nc3cccnc3)[C@H](C1)O2 | -142 |
| CCN1CCCC1CN(CCN(C)C)S(=O)(=O)c1cccc(C#N)c1 (stereo unspecified) | 60.4 |
| CCC(CC)C(=O)Nc1ccc2oc(=O)n(CCN(C)C)c2c1 | 25.5 |
| O=C(c1cccnc1)N1CCC2(CCN(C(=O)N3CCCC3)CC2)C1 | -71.7 |
| Cc1cc(CNC(=O)NC(C)(CO)C2CC2)c(C)s1 (stereo unspecified) | -55.5 |
| Cc1cc2c(cc1Cl)C=CC1(CCN(CC(=O)N3CCOCC3)CC1)O2 | 67.6 |
| CCN1CCC2(CC1)CC(COC)N(Cc1csc(C)n1)C2 (stereo unspecified) | -19.2 |
| CC(C)(C)c1nc(NS(=O)(=O)c2cccc(F)c2)no1 | -71.4 |
| CN(C)C(=O)COC[C@]12COC[C@H]1CN(C1CCCC1)C2 | -77.5 |
| CC(C)(N)C(=O)N1CCC(c2nccnc2Oc2ccccc2F)CC1 | -4.82 |
| CCS(=O)(=O)CC(=O)NC(c1ccccc1)C1CCCC1 (stereo unspecified) | -30 |
